Vif inh: HIV Vif self-association inhibitors, primary screen, imaging, HEK293T, single point; HEK293T cells, Vif self-association by quenched fluorescence, 24 h; inhibition, % at 7.49 µM; 0.35% of 340,000 active; in the data active = inhibition above about 50%, passing the limit was not always enough
F508del corr: F508del CFTR correction, initial screen, CFBE line, single point; CFBE cells, YFP halide quenching; stimulated with forskolin plus potentiator P3; % fluorescence drop versus neutral controls; activity (quench increase), % at 7.58 µM; 0.36% of 350,000 active;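 active = mean added fluorescence quench of at least 8% versus neutral control, with both replicates also reaching 8%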;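 also: cells transiently co-express mutant CFTR-F508del with the halide-sensitive YFP; corrector assay measuring rescue of mutant channel to the surface after 24 h compound exposure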
FGF22 binding: binders of human FGF22 protein, primary screen, FGF22 synaptogenesis inhibitor project, biophysical, thermal shift, single point | Fibroblast growth factor 22 (Homo sapiens), Q9HCT0 | recombinant FGF22 thermal shift, SYPRO orange fluorescence; percent of sucrose octasulfate shift, DMSO zero | activity (Tm shift, normalised), % at 9.99 µM | 1.5% of 340,000 active | AID 651658, 2012;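 active = mean Tm shift, scaled 0 neutral to 100 positive control, at about 1.3% or above, every replicate too, limit read from the data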
Target sequence (Q9HCT0 whole entry, looked up): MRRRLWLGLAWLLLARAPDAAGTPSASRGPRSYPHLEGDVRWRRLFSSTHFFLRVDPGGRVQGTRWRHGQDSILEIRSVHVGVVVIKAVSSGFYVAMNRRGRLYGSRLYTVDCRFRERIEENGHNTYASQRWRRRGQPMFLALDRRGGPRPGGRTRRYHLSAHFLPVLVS
Numbers stand for hits; ! = not active in a repeat. This is a sample that favours compounds with a hit; in the whole collection about 1.7% have one here.

Screening Cc1ccc(C(=O)OCC(=O)NCCNC(=O)COC(=O)c2ccc(C)o2)o1 returned Vif inh inactive, F508del corr inactive and FGF22 binding inactive.
CCCCc1cc(=O)oc2cc(OCc3cc(OC)c(OC)c(OC)c3)c(Cl)cc12 was read as Vif inh inactive.
Screening COc1ccc(S(=O)(=O)Nc2ccc3c(c2)CC(=O)N([C@H](C)CO)C[C@@H](C)[C@@H](CN(C)C(=O)NC(C)C)O3)cc1 returned F508del corr inactive and FGF22 binding inactive.
C/C=C/c1ccc([C@H]2[C@@H](CO)N3C(=O)CN(Cc4ccc(C)cc4)C[C@@H]23)cc1 was read as F508del corr inactive.
For Cc1noc2ncnc(Oc3ccc(Cl)cc3Cl)c12 the results were Vif inh inactive, F508del corr inactive and FGF22 binding 44.
C[C@@H]1CN([C@@H](C)CO)C(=O)c2cc(NC(=O)Nc3ccc4c(c3)OCO4)ccc2O[C@@H]1CN(C)Cc1ccc(Cl)c(Cl)c1 was read as F508del corr inactive and FGF22 binding inactive.
`C[C@@H]1CCCCO[C@H](CN(C)S(=O)(=O)c2cn(C)cn2)[C@H](C)CN([C@H](C)CO)C(=O)c2cc(NC(=O)CCCN(C)C)ccc2O1` gave F508del corr inactive and FGF22 binding inactive.
Screening C1CCC(C(CC2CCCCN2)C2CCCCC2)CC1 (stereo not drawn) returned Vif inh inactive, F508del corr 9.9! and FGF22 binding inactive.
`COCC(=O)N(C)C[C@H]1Oc2cc(-c3ccc(F)cc3)ccc2S(=O)(=O)N([C@@H](C)CO)C[C@H]1C` gave F508del corr inactive and FGF22 binding inactive.
For O=C1C2C3C=CC(C3)C2S(=O)(=O)C2C3C=CC(C3)C12 (stereo not drawn) the results were F508del corr inactive and FGF22 binding 42.9.
`CCc1c(C)nc(SCC(=O)N2CCN(c3ccccc3OC)CC2)[nH]c1=O` gave Vif inh inactive, F508del corr inactive and FGF22 binding inactive.
`Cc1cc2c(cc(C(=O)OC(C)C(=O)NCc3ccc(F)cc3)n2C)o1` (stereo not drawn) gave Vif inh inactive, F508del corr 28.9 and FGF22 binding inactive.
COC(=O)c1cn(NC(=O)C2CCC(C)CC2)c(=O)c2ccccc12 (stereo not drawn) was read as Vif inh inactive.
Screening CO[C@H]1CN(C)C(=O)c2cc(NC(=O)Nc3ccc(Cl)c(Cl)c3)ccc2OC[C@H](C)NC[C@H]1C returned F508del corr inactive.
`Cc1ccc(OCC(=O)Nc2ccc(S(=O)(=O)NC3=NCCCCC3)cc2)cc1` gave Vif inh inactive, F508del corr inactive and FGF22 binding inactive.
For O=[N+]([O-])c1ccc2nc(-c3cccnc3)[nH]c2c1 the results were Vif inh inactive, F508del corr inactive and FGF22 binding inactive.
COc1ccc(/C=N/NC(=O)c2snnc2C)c(OC)c1OC was read as Vif inh inactive, F508del corr inactive and FGF22 binding 43.
Screening COc1ccc(CN(C)C[C@@H]2Oc3c(NS(C)(=O)=O)cccc3C(=O)N([C@H](C)CO)C[C@@H]2C)cc1 returned F508del corr inactive and FGF22 binding inactive.
`CS(=O)(=O)N(CC(=O)NCC1CCCO1)c1cc(Cl)cc(Cl)c1` (stereo not drawn) gave Vif inh inactive, F508del corr inactive and FGF22 binding inactive.
For NC(=O)c1ccc(=O)n(C2OC(CO)C(O)C2O)c1 (stereo not drawn) the results were Vif inh inactive, F508del corr inactive and FGF22 binding 44.
`O=C(C[C@@H]1C[C@@H]2c3cc(NC(=O)Cc4ccncc4)ccc3O[C@@H]2[C@@H](CO)O1)NCc1ccccc1` gave F508del corr inactive and FGF22 binding inactive.
Screening C[C@@H]1CN([C@H](C)CO)C(=O)c2cc(NC(=O)NC3CCCCC3)ccc2O[C@@H](C)CCCCO[C@@H]1CN(C)CC1CCCCC1 returned F508del corr inactive and FGF22 binding inactive.
`Cc1noc(C)c1S(=O)(=O)N(C)C[C@@H]1Oc2ccc(NC(=O)Cc3ccccc3)cc2CC(=O)N([C@H](C)CO)C[C@H]1C` gave F508del corr inactive and FGF22 binding inactive.
For Cc1ccc(S(=O)(=O)N2CCN(C(=O)c3c(-c4ccccc4)noc3C)CC2)cc1 the results were Vif inh 52, F508del corr inactive and FGF22 binding inactive.
Screening O=C(N[C@@H]1CC[C@@H](CCNC(=O)C2CCCC2)O[C@H]1CO)c1ccncc1 returned F508del corr inactive and FGF22 binding inactive.
`C[C@H](CO)N1C[C@H](C)[C@@H](CN(C)CC2CCOCC2)Oc2cc(-c3cccnc3)ccc2S1(=O)=O` gave F508del corr inactive and FGF22 binding inactive.
Screening COc1cccc(C(C(=O)NC2CCCCC2)N(C(=O)Cc2cccs2)c2ccc(-n3cnnn3)c(OC)c2)c1 (stereo not drawn) returned Vif inh inactive.
`O=C1C2C3C=CC(CC3)C2S(=O)(=O)C2C3C=CC(CC3)C12` (stereo not drawn) gave F508del corr inactive and FGF22 binding 44.0.
For O=C(NCC[C@@H]1CC[C@@H](NC(=O)c2cccnc2)[C@@H](CO)O1)Nc1ccc(C(F)(F)F)cc1 the results were F508del corr inactive and FGF22 binding inactive.
COc1cccc(-c2cc(NC=O)c3ncc(-c4cc(OC)c(OC)c(OC)c4)n3c2)c1 was read as Vif inh 77, F508del corr inactive and FGF22 binding inactive.
Screening Cc1ccc(S(=O)(=O)N2CC[C@@H]3[C@H](CO)N(C)c4ccc(C#Cc5cccnc5)cc4[C@@H]32)cc1 returned F508del corr inactive and FGF22 binding inactive.
CS(=O)(=O)N1CC(=O)N2[C@H](CO)[C@@H](c3ccc(C#Cc4ccc(F)cc4)cc3)[C@H]2C1 was read as F508del corr inactive and FGF22 binding inactive.
`COCC(=O)N(C)C[C@@H]1Oc2cc(C#CCC3CCCC3)ccc2S(=O)(=O)N([C@@H](C)CO)C[C@H]1C` gave F508del corr inactive and FGF22 binding inactive.
CN(C)CC#Cc1ccc([C@@H]2[C@H](CO)N3CCCCN(C(=O)C4CCCC4)C[C@@H]23)cc1 was read as F508del corr inactive and FGF22 binding inactive.
For C[C@@H]1CN([C@@H](C)CO)C(=O)c2cc(-c3cccnc3)cnc2O[C@@H]1CN(C)C(=O)Nc1ccccc1 the results were F508del corr inactive and FGF22 binding inactive.
O=C(Nc1cccc(C(F)(F)F)c1)c1cccc(NS(=O)(=O)c2ccc(Br)c(C(=O)O)c2)c1 was read as Vif inh inactive, F508del corr inactive and FGF22 binding inactive.
Cc1ccc(C(=O)NC(CCc2ccccc2)C(=O)O)cc1 (stereo not drawn) was read as Vif inh 118.0, F508del corr inactive and FGF22 binding inactive.
For CC1=C(C(=O)OCC2CCCO2)C(c2coc3ccc(Cl)cc3c2=O)C2=C(CCCC2=O)N1 (stereo not drawn) the results were Vif inh inactive, F508del corr inactive and FGF22 binding inactive.
`COCCNC(=O)C[C@H]1CC[C@H]2[C@@H](COc3ccc(NC(=O)c4cc(C)on4)cc3C(=O)N2C)O1` gave F508del corr inactive and FGF22 binding inactive.
